{
  "source": "paper PMC8384837",
  "about": "“Expanding the binding specificity for RNA recognition by a PUF domain”",
  "test_in_all_cases": "yeast three-hybrid, YBZ-1, SC-Leu-His + 0.5 mM 3-AT, 4 days",
  "settings_in_all_cases": "tags: N-Gal4 AD-HA kept; label: inside an RPR1-promoter hybrid RNA with tandem MS2 sites; ssRNA",
  "key": {"PUM1 PUF domain R4-TPS": {"molecular_target": "PUM1 PUF domain R4-TPS (Homo sapiens, UniProt Q14671 828-1176, N971T;H972P;Q975S)", "outline": "(§1)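 Each repeat of the Pumilio-1 PUF domain was randomized at its three base-contacting residues, and these libraries were co-expressed from a centromeric plasmid with matching RNA elements in strain YBZ-1. After four days on SC-Leu (input) or SC-Leu-His + 0.5 mM 3-AT (selection), the repeat regions were PCR-amplified and Illumina-sequenced. The interaction score compares variant frequency between input and selection as a log change, computed in log2 with a pseudocount of 1 for absent variants.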"}, "PUM1 PUF domain R6-HHS": {"molecular_target": "T1, PUM1 PUF domain R6-HHS (Homo sapiens, UniProt Q14671 828-1176, N1043H;Y1044H;Q1047S)", "T1 sequence": "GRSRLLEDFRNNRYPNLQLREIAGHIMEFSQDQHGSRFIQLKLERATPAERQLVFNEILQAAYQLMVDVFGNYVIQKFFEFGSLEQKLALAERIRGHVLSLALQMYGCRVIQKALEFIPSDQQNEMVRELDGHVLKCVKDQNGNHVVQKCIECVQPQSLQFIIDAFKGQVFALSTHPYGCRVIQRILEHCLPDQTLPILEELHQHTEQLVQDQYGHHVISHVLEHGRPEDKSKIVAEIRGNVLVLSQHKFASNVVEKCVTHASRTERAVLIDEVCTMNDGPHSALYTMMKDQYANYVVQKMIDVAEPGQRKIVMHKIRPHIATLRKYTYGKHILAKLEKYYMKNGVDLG", "outline": "as §1"}, "PUM1 PUF domain R6-NFW": {"molecular_target": "T2, PUM1 PUF domain R6-NFW (Homo sapiens, UniProt Q14671 828-1176, Y1044F;Q1047W)", "T2 sequence": "T1 sequence with H216N, H217F, S220W", "outline": "as §1"}, "PUM1 PUF domain R3-GFW": {"molecular_target": "PUM1 PUF domain R3-GFW (Homo sapiens, UniProt Q14671 828-1176, C935G;R936F;Q939W)", "outline": "as §1"}, "PUM1 PUF domain R8-HYN": {"molecular_target": "PUM1 PUF domain R8-HYN (Homo sapiens, UniProt Q14671 828-1176, N1122H;Q1126N)", "outline": "as §1"}, "PUM1 PUF domain R4-SNG": {"molecular_target": "PUM1 PUF domain R4-SNG (Homo sapiens, UniProt Q14671 828-1176, N971S;H972N;Q975G)", "outline": "as §1"}, "PUM1 PUF domain R5-RQG": {"molecular_target": "PUM1 PUF domain R5-RQG (Homo sapiens, UniProt Q14671 828-1176, C1007R;R1008Q;Q1011G)", "outline": "as §1"}, "PUM1 PUF domain R1-KIL": {"molecular_target": "PUM1 PUF domain R1-KIL (Homo sapiens, UniProt Q14671 828-1176, S863K;R864I;Q867L)", "outline": "as §1"}, "PUM1 PUF domain R5-RCC": {"molecular_target": "PUM1 PUF domain R5-RCC (Homo sapiens, UniProt Q14671 828-1176, C1007R;R1008C;Q1011C)", "outline": "as §1"}, "PUM1 PUF domain R8-RWI": {"molecular_target": "PUM1 PUF domain R8-RWI (Homo sapiens, UniProt Q14671 828-1176, N1122R;Y1123W;Q1126I)", "outline": "as §1"}},
  "note": "Residue numbers refer to the chain shown, from its start.",
  "data": [
    {"sequence": "GGCUAGAACUAGUGGAUCCCCCGGCGCCCGGCGGCUCGAGCCCGGGUAAGUGUACAUAGUCUGCAUGCCGCCGGGCGCCAUGCCUGCAGGUCGACUCUAGAAAACAUG", "values": [
      {"measurement": "binding signal", "setting": "PUM1 PUF domain R4-TPS", "value": "4.18 log2 enrichment (interaction score)"}
    ]},
    {"sequence": "GGCUAGAACUAGUGGAUCCCCCGGCGCCCGGCGGCUCGAGCCCGGGUAAGUGUAAAUAGUCUGCAUGCCGCCGGGCGCCAUGCCUGCAGGUCGACUCUAGAAAACAUG", "values": [
      {"measurement": "binding signal", "setting": "PUM1 PUF domain R6-HHS", "value": "4.38 log2 enrichment (interaction score)"},
      {"measurement": "binding signal", "setting": "PUM1 PUF domain R6-NFW", "value": "2.25 log2 enrichment (interaction score)"},
      {"measurement": "binding signal", "setting": "PUM1 PUF domain R3-GFW", "value": "5.77 log2 enrichment (interaction score)"},
      {"measurement": "binding signal", "setting": "PUM1 PUF domain R8-HYN", "value": "2.92 log2 enrichment (interaction score)"},
      {"measurement": "binding signal", "setting": "PUM1 PUF domain R4-SNG", "value": "1.17 log2 enrichment (interaction score)"},
      {"measurement": "binding signal", "setting": "PUM1 PUF domain R4-TPS", "value": "3 log2 enrichment (interaction score)"},
      {"measurement": "binding signal", "setting": "PUM1 PUF domain R5-RQG", "value": "0.8 log2 enrichment (interaction score)"}
    ]},
    {"sequence": "GGCUAGAACUAGUGGAUCCCCCGGCGCCCGGCGGCUCGAGCCCGGGUAAGUGUUAAUAGUCUGCAUGCCGCCGGGCGCCAUGCCUGCAGGUCGACUCUAGAAAACAUG", "values": [
      {"measurement": "binding signal", "setting": "PUM1 PUF domain R5-RQG", "value": "5 log2 enrichment (interaction score)"}
    ]},
    {"sequence": "GGCUAGAACUAGUGGAUCCCCCGGCGCCCGGCGGCUCGAGCCCGGGUAAGUGUGAAUAGUCUGCAUGCCGCCGGGCGCCAUGCCUGCAGGUCGACUCUAGAAAACAUG", "values": [
      {"measurement": "binding signal", "setting": "PUM1 PUF domain R5-RQG", "value": "0.9 log2 enrichment (interaction score)"}
    ]},
    {"sequence": "GGCUAGAACUAGUGGAUCCCCCGGCGCCCGGCGGCUCGAGCCCGGGUAAGUGUAUAUAGUCUGCAUGCCGCCGGGCGCCAUGCCUGCAGGUCGACUCUAGAAAACAUG", "values": [
      {"measurement": "binding signal", "setting": "PUM1 PUF domain R4-SNG", "value": "3.22 log2 enrichment (interaction score)"}
    ]},
    {"sequence": "GGCUAGAACUAGUGGAUCCCCCGGCGCCCGGCGGCUCGAGCCCGGGUAAGUGUAAAUCGUCUGCAUGCCGCCGGGCGCCAUGCCUGCAGGUCGACUCUAGAAAACAUG", "values": [
      {"measurement": "binding signal", "setting": "PUM1 PUF domain R1-KIL", "value": "2.59 log2 enrichment (interaction score)"}
    ]},
    {"sequence": "GGCUAGAACUAGUGGAUCCCCCGGCGCCCGGCGGCUCGAGCCCGGGUAAGUGUCAAUAGUCUGCAUGCCGCCGGGCGCCAUGCCUGCAGGUCGACUCUAGAAAACAUG", "values": [
      {"measurement": "binding signal", "setting": "PUM1 PUF domain R5-RCC", "value": "4.34 log2 enrichment (interaction score)"},
      {"measurement": "binding signal", "setting": "PUM1 PUF domain R5-RQG", "value": "5.03 log2 enrichment (interaction score)"}
    ]},
    {"sequence": "GGCUAGAACUAGUGGAUCCCCCGGCGCCCGGCGGCUCGAGCCCGGGUAAGCGUAAAUAGUCUGCAUGCCGCCGGGCGCCAUGCCUGCAGGUCGACUCUAGAAAACAUG", "values": [
      {"measurement": "binding signal", "setting": "PUM1 PUF domain R8-RWI", "value": "5.86 log2 enrichment (interaction score)"}
    ]}
  ]
}
